From PubChem
Shown are actives, neighbours in structure and some others; about 2% of the full set was active somewhere.
VLA-4 inh: inhibition in a human VLA-4 binding assay | P13612 | inhibition, % (about 7 µM as worked out from the volumes in the protocol) | VLA-4 expressing cells, ligand binding flow cytometry | 0.2% of 330,000 active; in the data active = inhibition above about 50%
Target sequence (P13612 whole entry, looked up): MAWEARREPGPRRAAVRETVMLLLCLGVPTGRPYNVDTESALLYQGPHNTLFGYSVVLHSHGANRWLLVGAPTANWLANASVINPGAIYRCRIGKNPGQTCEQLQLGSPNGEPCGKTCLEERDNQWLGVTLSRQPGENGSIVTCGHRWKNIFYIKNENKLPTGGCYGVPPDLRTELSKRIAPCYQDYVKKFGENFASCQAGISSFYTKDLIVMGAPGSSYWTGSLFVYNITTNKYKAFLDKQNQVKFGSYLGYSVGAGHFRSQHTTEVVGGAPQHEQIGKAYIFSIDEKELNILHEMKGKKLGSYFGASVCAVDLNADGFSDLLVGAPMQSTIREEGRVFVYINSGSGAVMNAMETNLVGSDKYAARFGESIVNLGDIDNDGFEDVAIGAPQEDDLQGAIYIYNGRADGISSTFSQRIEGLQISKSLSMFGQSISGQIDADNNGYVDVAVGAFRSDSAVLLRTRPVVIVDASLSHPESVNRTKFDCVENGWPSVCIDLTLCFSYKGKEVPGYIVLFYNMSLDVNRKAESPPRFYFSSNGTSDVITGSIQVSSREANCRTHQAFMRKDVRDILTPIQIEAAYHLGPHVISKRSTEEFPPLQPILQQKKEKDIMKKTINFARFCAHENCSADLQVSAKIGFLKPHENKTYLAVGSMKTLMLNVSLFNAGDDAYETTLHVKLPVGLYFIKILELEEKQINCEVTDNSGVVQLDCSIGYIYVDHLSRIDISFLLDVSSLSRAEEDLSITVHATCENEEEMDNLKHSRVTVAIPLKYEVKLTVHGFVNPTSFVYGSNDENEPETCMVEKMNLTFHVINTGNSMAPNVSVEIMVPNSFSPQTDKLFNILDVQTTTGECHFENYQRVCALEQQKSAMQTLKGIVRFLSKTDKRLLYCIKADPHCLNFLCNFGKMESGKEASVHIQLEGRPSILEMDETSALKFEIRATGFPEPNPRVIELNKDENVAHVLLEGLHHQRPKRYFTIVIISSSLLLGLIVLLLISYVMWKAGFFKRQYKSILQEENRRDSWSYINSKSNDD
Rev-erbA mod: modulates human Rev-erb alpha binding to DNA; P20393; activity, % at 10 µM; Rev-erbα–FITC-DNA binding, fluorescence polarization, 90 min; 0.79% of 370,000 active; AID 1259318;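 active = activity above about 14%, limit read from the data; passing the limit was not always enough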
PG9 Ab binder: PG9 antibody binding by small molecule | TR-FRET gp120-PG9 antibody binding | inhibition, % at 6.7 µM | 0.43% of 360,000 active | AID 624416; in the data active = inhibition above about 8.5%
Granule exo inh: lytic granule exocytosis inhibition. inhibition, % at 10 µM. TALL-104 LAMP-1 surface exposure, flow cytometry; cells stimulated with thapsigargin and PMA. AID 651702. 0.66% of 360,000 active;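 active = inhibition above about 55%, limit read from the data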
ABCB6 inh MLPCN: blocks the human ABCB6 transporter. Q9NP58. K562-ABCB6 porphyrin accumulation, flow cytometry, 1 h; stronger effect = lower value. fluorescence ratio to DMSO, % at 10 µM. 0.19% of 360,000 active. AID 602162;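 active = fluorescence ratio to DMSO below 75%, the collection mean minus 3 SD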;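 also: signal is porphyrin accumulated inside mitochondria; lower ratio means ABCB6 inhibition with less porphyrin fluorescence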
PG9 binder conf: PG9 antibody binding, confirmed. 90% of 1,500 active. inhibition, % at 6.7 µM. TR-FRET PG9 antibody binding, biochemical. AID 651571. shares compounds with PG9 Ab binder; in the data active = inhibition above about 9%
PGV04 Ab binding: binds control antibody PGV04 in PG9 binder counter-screen. shares compounds with PG9 Ab binder. TR-FRET PGV04 antibody-gp120 binding, biochemical. inhibition, % at 6.7 µM. 95% of 1,500 active. AID 651604; in the data active = inhibition above about 9.5%
PG9 binder DR: small molecules binding HIV-1 gp120 antibody PG9; AID 651848; 95 tested, under 10 active; IC50, µM; TR-FRET PG9 antibody-gp120 binding inhibition; shares compounds with PG9 Ab binder; in the data active = IC50 below about 10 µM
PGV04 DR counter: PGV04 binding, dose response counter-screen; shares compounds with PG9 Ab binder; 20% of 95 active; IC50, µM; TR-FRET binding to control antibody PGV04
PG126 binding DR: counter-screen for PG9 binders: binding to control antibody PG126. shares compounds with PG9 Ab binder. TR-FRET binding to antibody PG126, counterscreen. IC50, µM. 20% of 95 active
NR1D1 mod conf: confirmation of modulators of human Rev-erb alpha DNA binding; Rev-erb alpha FITC-DNA binding, fluorescence polarization, 90 min; 61% of 3,000 active; AID 1259319; activation, % at 25 µM; shares compounds with Rev-erbA mod;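 active = activation at or above a set limit, or at least 3 SD above the negative control mean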
RORg counter: affects RORgamma DNA binding in a Rev-erb alpha counter-screen; shares compounds with Rev-erbA mod; IC50, µM; purified RORgamma protein-FITC-DNA binding, fluorescence polarization; AID 1259320; 8% of 910 active;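 active = Compounds whose fitted half-maximal concentration for disrupting protein-DNA binding is below 10 micromolar; the record names Rev-erb in its text, so the target is in doubt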
Hits are given with their value; – = inactive; · = not tested or not shown. Rule as the data show it, unless noted: active = IC50 below about 9 µM; inactive = the rest.

SMILES	VLA-4 inh	Rev-erbA mod	PG9 Ab binder	Granule exo inh	ABCB6 inh MLPCN	PG9 binder conf	PGV04 Ab binding	NR1D1 mod conf	others
Cc1nn(-c2ccccc2)c2sc(C(=O)N3CCC4(CC3)OCCO4)cc12	·	–	·	·	·	·	·	·
COc1cc(NC(=O)CCn2c(=S)[nH]c3ccccc3c2=O)cc(OC)c1OC	·	27	81	–	–	79	81	36	RORg counter=–
COC(=O)c1c(NC(C)=O)sc(C(=O)Nc2ccccc2F)c1C	–	26	31	–	–	36	45	21
CCOc1ccc(OCC)c(NC(=O)c2[nH]c(C)c(C(C)=O)c2C)c1	–	59.0	15.9	–	–	10.9	–	51.5	PG9 binder DR=–;PGV04 DR counter=3.55;PG126 binding DR=3.91;RORg counter=–
COc1ccc(C(=O)Nc2nc3ccc4nc(C)sc4c3s2)cc1	–	34	13	–	–	9.8	12	42	RORg counter=–
COc1cccc(-c2nnc3sc(-c4cccs4)nn23)c1	–	41.2	39.1	–	–	32.9	57.1	–
CCc1nc(SCC(=O)NCc2ccco2)c2c3c(sc2n1)CCCC3	–	46	57	–	–	42	64	55	RORg counter=–
COc1ccc(-n2c(SCC(=O)Nc3ccc(S(=O)(=O)Nc4nccs4)cc3)nnc2-c2cccs2)cc1	·	–	·	·	·	·	·	·
CCOC(=O)c1sc(=NC(=O)c2ccc(C)cc2)n(C)c1C	–	20	22	–	–	22	53	–
N#Cc1c(-c2cccs2)cc(C2CC2)nc1SCC(N)=O	–	52.0	8.7	–	–	18.3	27.5	47.5	RORg counter=–
N#Cc1ccc2c(c1)N(CCCN1CCC(O)CC1)c1ccccc1S2	·	–	·	·	·	·	·	·
Cc1cccc(NC(=O)C2CCCN(S(=O)(=O)c3cccc4nsnc34)C2)c1 (configuration not stated)	–	154.6	65.5	–	–	64.0	58.2	78.6	PG9 binder DR=4.29;PGV04 DR counter=3.88;PG126 binding DR=4.33;RORg counter=–
CCCn1nc([N+](=O)[O-])c(C(C#N)c2nc3ccccc3o2)c(Cl)c1=O (configuration not stated)	–	–	–	–	–	·	·	·
Cc1ccc2oc(=O)c3cnn(CC(=O)N4CCCc5ccccc54)c3c2c1	–	50.6	14.7	–	–	34.9	50.5	44.0
O=[N+]([O-])c1ccc(Oc2ccc(N=C=S)cc2)cc1	·	–	·	·	·	·	·	·
CCCCOCC1CN(CCCC)S(=O)(=O)c2c(cccc2N2CCCC2)O1 (configuration not stated)	·	–	–	·	·	·	·	·
O=c1c2ccccc2nc2sc(Nc3ccc(F)cc3)nn12	–	100.2	12.4	–	–	23.5	24.1	91.7	RORg counter=–
CCn1c(SCC(=O)Nc2ccccc2-c2ccccc2)nnc1-c1ccc(C)cc1	·	–	·	·	·	·	·	·
Cc1cccc(C)c1NC(=O)COc1ccccc1C(=O)Nc1ccc(Br)cn1	–	117.5	61.5	–	–	61.4	82.7	92.4	RORg counter=–
CCCC[C@H]1C2CC(OC(=O)Nc3ccccc3C)C(C2)[C@H]2CCCCN21 (some centres not stated)	·	–	·	·	·	·	·	·
Cc1ccc(C(=O)OCc2cc3ccccc3[nH]c2=O)cc1	–	23.1	15.1	–	–	24.4	31.1	16.7
CC1CCCN(c2c([N+](=O)[O-])cc(C(=O)O)cc2[N+](=O)[O-])C1 (configuration not stated)	–	–	–	–	–	·	·	·
CCCCCN1CCCCC(NC(=O)c2ccccc2C)C1=O (configuration not stated)	·	–	·	·	·	·	·	·
CCCC1CCC2(CC1)CCC2OC(=O)Nc1ccccc1C (configuration not stated)	·	–	·	·	·	·	·	·
COc1ccc(C)cc1Nc1nc(-c2ccccc2O)nc2ccccc12	–	83	11	–	–	–	–	59	RORg counter=–
SMILES	VLA-4 inh	Rev-erbA mod	PG9 Ab binder	Granule exo inh	ABCB6 inh MLPCN	PG9 binder conf	PGV04 Ab binding	NR1D1 mod conf	others
Brc1cccc(Cn2ccc3ccc(-c4ccc5ccn(Cc6cccc(Br)c6)c5c4)cc32)c1	·	–	·	·	·	·	·	·
CCCC(=O)OC12CCCN(C1)/C(=C/c1ccc(OC)cc1)C2 (configuration not stated)	·	–	·	·	·	·	·	·
C=CCn1c(NC(=O)c2ccc(C)cc2)nc2ccccc21	–	27.3	39.5	–	–	26.3	40.3	–
COC(=O)c1ccc2nc(NC(=O)CCS(=O)(=O)c3ccccc3)sc2c1	–	43	15	–	–	25	36	18
Cc1ccc(CSc2nc3ccncc3n2CC(=O)Nc2cc(C)cc(C)c2)cc1	–	81	25	–	–	32	50	34	RORg counter=0.26
COc1ccc(-c2ccc3c(c2)c(Sc2ccccc2)c(-c2cc(OC)cc(OC)c2)n3C)cc1	·	39.7	16.9	–	–	43.6	59.7	60.0	RORg counter=–
COc1ccc(-c2c(Sc3ccccc3)c3cc(-c4ccc5c(c4)OCO5)ccc3n2C)cc1	·	19.9	36.8	–	–	88.1	57.2	–	PG9 binder DR=2.87;PGV04 DR counter=2.14;PG126 binding DR=2.05
Cc1ccc(-n2c(SCC(=O)NCc3ccco3)nc3sc(C)c(C)c3c2=O)cc1	–	67	30	–	–	29	42	63
C[C@@H]1/C=C/CC(=O)N[C@H](c2ccccc2)[C@H](C)/C=C/CC(=O)N[C@@H]1c1ccccc1	·	–	·	·	·	·	·	·
O=C1O[C@H](C(O)CO)C(O)=C1O (some centres not stated)	·	–	·	·	·	·	·	·
CCCCOCCCNC(=O)C[C@H]1C[C@@]2(C(=O)OC)C(=C[C@H](C(C)C)O[C@@H]2C2CC2)N(Cc2ccc3c(c2)OCO3)C1=O	·	–	·	·	·	·	·	·
O=C(COC(=O)c1n[nH]c2ccccc12)NC(=O)NC12CC3CC(CC(C3)C1)C2	–	17.1	17.5	–	–	21.6	31.3	31.3
Cc1ccc2nc3c(cc(C(=O)NC4CCS(=O)(=O)C4)n3Cc3ccccc3)c(=O)n2c1 (configuration not stated)	–	25.8	22.8	–	–	19.5	30.8	–
N#CCCS(=O)(=O)c1ccc(N)cc1	–	–	–	–	–	·	·	·
NC(=O)c1nsc(C(=O)N(c2ccccc2)C(C(=O)NCc2ccc(F)cc2)c2ccc(O)cc2)c1N (configuration not stated)	–	20.4	9.9	–	–	–	9.8	–
COc1ccc(Br)cc1-c1nc2c(c(=O)[nH]c(=O)n2Cc2ccccc2)n1C	–	92.2	45.1	–	–	68.9	19.8	51.9	PG9 binder DR=9.53;PGV04 DR counter=5.15;PG126 binding DR=5.7;RORg counter=–
